# Laboratory results: PubChem BioAssay (NCI)
# This is part of a sample that, as a whole, favours compounds with a hit. Of some 83,000 tested, about 20% had one in any assay.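 A percent growth of 40 corresponds to 60% growth inhibition; 0 means no net growth; -100 means all cells died. Active threshold: below 10.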 A number with no mark means an inactive call. Active and inactive are the calls of the source.
# Legend:
# Test in all cases: NCI-60 one-dose screen, 48 h (100 = growth as untreated, 0 = no growth, -100 = all killed)
# Settings in all cases: 10 µM unless noted
# [1] = test system: SK-MEL-2 melanoma
# [2] = test system: EKVX NSCLC
# [3] = test system: SN12C renal
# [4] = test system: UO-31 renal
# [5] = test system: TK-10 renal
# [6] = test system: ACHN renal
# [7] = test system: CAKI-1 renal
# [8] = test system: A498 renal
# [9] = test system: CCRF-CEM leukemia
# [10] = test system: MOLT-4 leukemia
# [11] = test system: SR leukemia
# [12] = test system: RPMI-8226 leukemia
# [13] = test system: OVCAR-8 ovarian
# [14] = test system: OVCAR-5 ovarian
# [15] = test system: OVCAR-4 ovarian
# [16] = test system: SK-OV-3 ovarian
# [17] = test system: IGROV1 ovarian
# [18] = test system: OVCAR-3 ovarian
# [19] = test system: HS 578T breast
# [20] = test system: NCI/ADR-RES ovarian
SMILES,growth [1],growth [2],growth [3],growth [4],growth [5],growth [6],growth [7],growth [8],growth [9],growth [10],growth [11],growth [12],growth [13],growth [14],growth [15],growth [16],growth [17],growth [18],growth [19],growth [20]
Cc1[nH]c(C(=O)Nc2ccccc2OCc2cccc(C(=O)NCCN)c2)cc1Cl,92.8%,105%,93.9%,92.2%,98.9%,95.1%,90.2%,68.3%,27.4%,68.6%,-3.39% (active),89.6%,84.7%,97%,102%,101%,94.5%,109%,102%,99.4%
CC(=C(c1ccc(OCCN2CCCC2)cc1)c1ccc(OCCN2CCCC2)cc1)c1ccc(Cl)cc1,-2.54% (active),37.3%,47.9%,-74% (active),78.6%,-72.5% (active),26.8%,86.5%,-48.6% (active),-43% (active),-45.8% (active),-54.8% (active),-6.74% (active),-16% (active),-11.2% (active),85.8%,-50.7% (active),-20.8% (active),-31.2% (active),-12% (active)
CC(Nc1ncnc2ccc(-c3cnc(N)nc3)cc12)c1ccccc1 (stereo not given),60.8%,13.5%,22.1%,9.12% (active),-8.21% (active),16.9%,16.7%,11.5%,36.4%,30.3%,15.1%,28.2%,48%,28.7%,39.7%,27.3%,-13.4% (active),43.8%,5.98% (active),53%
COc1cc2oc(-c3cccc(NC(=O)[C@@H](N)C(C)C)c3)cc(=O)c2c(OC)c1OC,102%,98.4%,101%,76.3%,97.7%,100%,91.1%,95.7%,97.9%,99.9%,76.9%,88.2%,99%,103%,107%,104%,103%,108%,112%,107%
C[C@H](Nc1ncnc2ccc(-c3cnc(Cl)c(NS(C)(=O)=O)c3)cc12)c1ccccc1,-84.9% (active),-34.3% (active),13.4%,-63.5% (active),-82.3% (active),9.8% (active),-22.4% (active),-23.8% (active),7.38% (active),-16.5% (active),-20.1% (active),-7.72% (active),-26.3% (active),-14.9% (active),0.576% (active),-65.5% (active),-28.8% (active),-65.9% (active),-20% (active),7.69% (active)
Cc1ccc(-c2csc(N/N=C/c3cccs3)n2)cc1,111%,65.2%,100%,75.1%,151%,90.4%,87.4%,116%,91.9%,86.7%,56.1%,86.5%,93.6%,122%,59.6%,101%,86.3%,104%,105%,92.7%
Clc1ccc(CSc2nnc(-c3ccc(Cl)cc3)n2-c2ccccc2)cc1,85.9%,86.6%,82.9%,68.2%,93.3%,55.5%,62.9%,68%,97.4%,92%,91.7%,94.4%,46.3%,104%,16%,48.3%,75.9%,101%,43.7%,54.2%
O=C(CSc1nc2ccccc2c(=O)n1-c1ccc(S(=O)(=O)Nc2ccc(Cl)nn2)cc1)Nc1ccc(S(=O)(=O)Nc2ccc(Cl)nn2)cc1,120%,99.8%,106%,87.9%,106%,98.2%,91.9%,104%,101%,97.6%,87.3%,108%,103%,103%,101%,105%,107%,108%,106%,103%
O=C(CN1CCN(c2cc(=O)[nH]c3ccc(F)cc23)CC1)N(c1ccccc1)c1ccccc1,106%,96.8%,97.1%,90.3%,98.7%,105%,95.1%,83.7%,102%,99.5%,90.8%,115%,108%,102%,101%,109%,99.8%,109%,101%,102%
CCCC[n+]1ccc(SCC(=O)n2ccc3ccccc32)c2ccccc21,99.9%,88.1%,96.5%,76.5%,141%,104%,81.9%,111%,87.3%,83.1%,56.3%,59.5%,92.7%,103%,72.1%,88.9%,83.3%,91.8%,99.6%,110%
O=C(CCCCCCNC(=O)C(O)(O)C(F)(F)F)Nc1ccc(Br)cc1,-24.7% (active),33.3%,20.1%,-2.06% (active),-2.6% (active),-15.8% (active),-13.9% (active),-13.9% (active),23.9%,13.2%,8.58% (active),20.7%,7.83% (active),5.89% (active),28.5%,-13.4% (active),15.7%,-12.8% (active),15.7%,16.9%
Nc1cc(C(=O)N/N=C\c2ccc(OC(F)F)c(OC3CCCC3)c2)nn1CC(O)c1ccccc1 (stereo not given),101%,104%,105%,76.5%,112%,105%,81.9%,100%,92.3%,78.5%,88.1%,87.5%,96.9%,108%,91.4%,105%,108%,,109%,109%
CCOC(=O)c1cccc(NC2=C(Cl)C(=O)C(C)=C(C)C2=O)c1,104%,74.4%,94.8%,96.7%,129%,106%,89.4%,89.1%,13.9%,5.67% (active),27.7%,26.8%,98.8%,105%,-4.17% (active),107%,32.2%,,95.9%,102%
Brc1cccc(-c2cc(-c3cnc4c(c3)OCCO4)n[nH]2)c1,52.1%,50.4%,62.8%,51%,89.9%,51.6%,51.8%,50.6%,36.7%,34.1%,13.4%,26.2%,46.4%,72.3%,82.5%,77.1%,45%,,76.1%,10.9%
O=C1c2ccccc2C23C(=C(c4cncnc4)c4ccccc42)CCCN13 (stereo not given),106%,100%,96.4%,85.6%,97%,99.2%,78.5%,96.4%,102%,107%,96.1%,103%,104%,96.5%,93.3%,118%,107%,,95%,103%
CCc1cccc2c3c(sc12)C(c1ccc(F)cc1)C(C#N)=C(/N=C/c1ccc(Cl)cc1)O3 (stereo not given),-7.31% (active),47.8%,32.4%,39.2%,93.5%,32.3%,41.5%,-10.4% (active),20.7%,25.4%,18.8%,21.5%,13.6%,29.1%,80.6%,42.6%,29.9%,,-1.77% (active),7.87% (active)
